In PubChem BioAssay (NCATS):
Results filed as inconclusive are left out. Where a call stands in place of a potency, no number is given. The source made the active and inactive calls. The call rests on the fitted dose curve; in most records, active means well fitted inhibition curve with a large enough effect; inconclusive means small, poorly fitted or top-dose-only effect; inactive means flat fitted curve, though single readings scatter.

Assay: P-glycoprotein substrates identified in KB-8-5-11 adenocarcinoma cell line, qHTS therapeutic library screen (AID 1346987); further: nearly all actives have a fitted effect of over 65% in size
Conditions: KB-8-5-11 (P-gp overexpressing) viability, CellTiter-Glo, 72 h; series mostly up to 44.5 µM
How it was run: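 In this qHTS, P-gp-rich KB-8-5-11 cells received library compounds across a concentration range. Viability was quantified by luminescence after 72 h at 37 degree C.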

Compound | Potency | activity change, negative = cytotoxicity | outcome
COc1cc(NC(=O)c2ccccn2)ccc1Cl | inactive |  | 
O=C(COc1ccc(Cl)cc1)NC1CCC(NC(=O)COc2ccc(Cl)cc2)CC1 (stereo not given) | inactive |  | 
C[C@]12CCC(=O)C=C1[C@@H](O)C[C@@H]1[C@@H]2[C@@H](O)C[C@@]2(C)[C@H]1CC[C@]2(O)C(=O)CO | inactive |  | 
O=C(c1ccccn1)c1cnn2c(-c3ccncc3)ccnc12 | inactive |  | 
O=C(c1ccc(F)cc1)C1CCN(CCn2c(=O)nc3n(c2=O)CCCC3)CC1 | inactive |  | 
CC(C)(O)C1=CCC23COC(C2)C(O)(C(=O)O)CCC13 (stereo not given) | inactive |  | 
C=C[C@H]1[C@H](O[C@@H]2O[C@H](CO)[C@@H](O)[C@H](O)[C@H]2O)OC=C(C(=O)OC)[C@H]1C[C@@H]1N[C@H](C(=O)O)Cc2c1[nH]c1ccccc21 | inactive |  | 
CC(C)C1(O[C@@H]2O[C@H](CO)[C@@H](O)[C@H](O)[C@H]2O)CC=C(CO)CC1 (stereo not given in full) | inactive |  | 
CC1(C)CC2C3=CCC4C5(C)CCC(OC6OC(C(=O)O)C(O)C(O)C6OC6OC(CO)C(O)C(O)C6OC6OC(CO)C(O)C(O)C6O)C(C)(CO)C5CCC4(C)C3(C)CCC2(C)C(OC2OCC(O)C(OC3OC(CO)C(O)C(O)C3O)C2O)C1O (stereo not given) |  | 1.76% [at 9.29 µM] (inactive) | 
C/C(=C/CO)CC[C@@H]1[C@@]2(C)CCC[C@](C)(C(=O)O)C2CC[C@@]1(C)O (stereo not given in full) | inactive |  | 
CC(C)(O)c1ccc2c(c1)C(O)CC1C(C)(C(=O)O)CCCC21C (stereo not given) | inactive |  | 
CCOC(=O)[C@H](CCc1ccccc1)CC1(C(=O)N[C@H]2CCc3ccccc3N(CC(=O)O)C2=O)CCCC1 | inactive |  | 
C/C=C/C=C/C=C/C(=O)O[C@@H]1C=C(CO)C(O)(C(=O)O)[C@@]2(C)CCCC(C)(C)[C@H]12 (stereo not given in full) | inactive |  | 
COc1cc([C@@H]2Oc3c(OC)cc(CCCO)cc3[C@@H]2CO[C@@H]2O[C@H](CO)[C@@H](O)[C@H](O)[C@H]2O)ccc1O | inactive |  | 
CC1CCC2C(C)(C)C(O)CCC2(C)C12Cc1c(O)cc3c(c1O2)CN=C3N (stereo not given) | inactive |  | 
C[C@@H]1CC[C@]2(C)C(C[C@@H](O)[C@H](O)[C@]23CO3)[C@@]1(C)CCc1ccoc1 (stereo not given in full) | inactive |  | 
C[C@@H]1O[C@@H](O[C@H]2[C@H](O[C@H]3CC[C@@]4(C)C(CC[C@]5(C)C4CC=C4C6CC(C)(C)CC[C@]6(C(=O)O[C@@H]6O[C@H](CO[C@@H]7O[C@H](CO)[C@@H](O[C@@H]8O[C@@H](C)[C@H](O)[C@@H](O)[C@H]8O)[C@H](O)[C@H]7O)[C@@H](O)[C@H](O)[C@H]6O)CC[C@]45C)[C@]3(C)CO)OC[C@H](O)[C@@H]2O)[C@H](O)[C@H](O)[C@H]1O (stereo not given in full) |  |  | inactive [at 9.29 µM]
CC(C)CC(=O)OC[C@H]1O[C@@](COC(=O)CC(C)C)(O[C@H]2O[C@H](CO)[C@@H](O)[C@H](O)[C@H]2OC(=O)CC(C)C)[C@@H](OC(=O)CC(C)C)[C@@H]1O | inactive |  | 
IC(I)I | inactive |  | 
COc1cc(/C=C/C(=O)OC[C@H]2O[C@H](O[C@]3(CO)O[C@H](CO)[C@@H](O)[C@@H]3O)[C@H](O)[C@@H](O)[C@@H]2O)cc(OC)c1O | inactive |  | 
C=C(C)C(C)C1OC23CC4(CO2)C(CCC2C5(C)CCC(OC6OCC(O)C(OC7OC(CO)C(O)C(OC8OCC(O)C(O)C8O)C7O)C6OC6OC(CO)C(O)C6O)C(C)(C)C5CCC24C)C3C(C)(O)C1OC(C)=O (stereo not given) |  | 3.91% [at 9.29 µM] (inactive) | 
C=C1CCC2C(C)(C)C(O)CCC2(C)C1CCC(C)CCOC(=O)CCC(=O)O (stereo not given) | inactive |  | 
C=C(C(=O)O)C1CCC(C)C2CCC(=O)OC2(C)C1 (stereo not given) | inactive |  | 
CNC(=O)COC(=O)NCCC1CCN(c2cccc(C)n2)CC1 | inactive |  | 
OCC1OC(Oc2cc(O)c3c(c2)OC(c2ccc(O)cc2)C(O)C3)C(O)C1O (stereo not given) | inactive |  | 
CC(O)(CC(=O)O)CC(=O)O[C@@H]1[C@@H](O)[C@H](OCCc2ccccc2)O[C@H](CO)[C@H]1O (stereo not given in full) | inactive |  | 
c1ccc(C(OC2CCN(CCCc3nn[nH]n3)CC2)c2ccccc2)cc1 | inactive |  | 
C=C1CC2C3(C)C(O)CC(=O)C(C)(C)C3C(OC(C)=O)C(OC(C)=O)C2(C)C2C(=O)OC(C)(C(=O)OC)C(=O)C12C (stereo not given) | inactive |  | 
CC(C)CNC(=O)/C=C/CCCCc1ccc2c(c1)OCO2 | inactive |  | 
C=C1C(OC(C)=O)C(=O)C2C(C)(C)C(OC(C)=O)CCC2(C)C1CC(OC(C)=O)/C(C)=C/COC(C)=O (stereo not given) | inactive |  | 
